About 2,000 (36%) of roughly 5,500 compounds were called active. Roughly 18% stayed inconclusive and do not appear here. Cut-off read from the data, not from the text of the source: active = normalized growth mostly below about 0.91 (no sharp cut-off); inconclusive = no clear call, values can overlap the other calls; inactive = mostly above about 0.92. Some of the results follow.
Assay: chemical genetic growth profiling, strain panel (AID 1159580);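 note: tested at 20 µM; growth read once vehicle control cultures reached saturation at 30 °C; 1 = growth at the plate median or of vehicle wells; lower values mean less growth of the strain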
Conditions: growth OD
[1] = S. cerevisiae deletion strains, locus YAR019C, strain CDC15, active compounds read low
[2] = S. cerevisiae deletion strains, locus YBL105C, strain PKC1, active compounds read low
[3] = S. cerevisiae deletion strains, locus YBR135W, strain CKS1, active compounds read low
[4] = S. cerevisiae deletion strains, locus YBR136W, strain MEC1, active compounds read low
[5] = S. cerevisiae deletion strains, locus YBR160W, strain CDC28, active compounds read low
[6] = S. cerevisiae deletion strains, locus YDL017W, strain CDC7, active compounds read low
[7] = S. cerevisiae deletion strains, locus YDL028C, strain MPS1, active compounds read low
[8] = S. cerevisiae deletion strains, locus YDL101C, strain DUN1, active compounds read low
[9] = S. cerevisiae deletion strains, locus YDL108W, strain KIN28, active compounds read low
[10] = S. cerevisiae deletion strains, locus YDL132W, strain cdc53, active compounds read low
[11] = S. cerevisiae deletion strains, locus YDL214C, strain PRR2, active compounds read low
[12] = S. cerevisiae deletion strains, locus YDR052C, strain DBF4, active compounds read low
[13] = S. cerevisiae deletion strains, locus YDR054C, strain cdc34, active compounds read low
[14] = S. cerevisiae deletion strains, locus YDR226W, strain ADK1, active compounds read low
[15] = S. cerevisiae deletion strains, locus YDR477W, strain SNF1, active compounds read low
[16] = S. cerevisiae deletion strains, locus YER123W, strain YCK3, active compounds read low
[17] = S. cerevisiae deletion strains, locus YER133W, strain GLC7, active compounds read low
[18] = S. cerevisiae deletion strains, locus YFL009W, strain cdc4, active compounds read low
[19] = S. cerevisiae deletion strains, locus YFL029C, strain CAK1, active compounds read low
[20] = S. cerevisiae deletion strains, locus YFR003C, strain YPI1, active compounds read low
[21] = S. cerevisiae deletion strains, locus YFR019W, strain FAB1, active compounds read low
[22] = S. cerevisiae deletion strains, locus YFR028C, strain CDC14, active compounds read low
[23] = S. cerevisiae deletion strains, locus YGR040W, strain KSS1, active compounds read low
[24] = S. cerevisiae deletion strains, locus YGR052W, strain FMP48, active compounds read low
[25] = S. cerevisiae deletion strains, locus YGR092W, strain DBF2, active compounds read low
[26] = S. cerevisiae deletion strains, locus YHR030C, strain SLT2, active compounds read low
[27] = S. cerevisiae deletion strains, locus YHR079C, strain IRE1, active compounds read low
[28] = S. cerevisiae deletion strains, locus YHR082C, strain KSP1, active compounds read low
[29] = S. cerevisiae deletion strains, locus YHR205W, strain SCH9, active compounds read low
[30] = S. cerevisiae deletion strains, locus YIL147C, strain SLN1, active compounds read low
[31] = S. cerevisiae deletion strains, locus YJL095W, strain BCK1, active compounds read low
[32] = S. cerevisiae deletion strains, locus YJL128C, strain PBS2, active compounds read low
[33] = S. cerevisiae deletion strains, locus YJL157C, strain FAR1, active compounds read low
[34] = S. cerevisiae deletion strains, locus YJR016C, strain ILV3, active compounds read low
[35] = S. cerevisiae deletion strains, locus YJR066W, strain TOR1 (second series), active compounds read low
[36] = S. cerevisiae deletion strains, locus YJR066W, strain TOR1, active compounds read low
[37] = S. cerevisiae deletion strains, locus YKL048C, strain ELM1, active compounds read low
[38] = S. cerevisiae deletion strains, locus YKL067W, strain YNK1, active compounds read low
[39] = S. cerevisiae deletion strains, locus YKL101W, strain HSL1, active compounds read low
[40] = S. cerevisiae deletion strains, locus YKL193C, strain SDS22, active compounds read low
[41] = S. cerevisiae deletion strains, locus YKL203C, strain TOR2, active compounds read low
[42] = S. cerevisiae deletion strains, locus YLR113W, strain HOG1, active compounds read low
[43] = S. cerevisiae deletion strains, locus YLR133W, strain CKI1, active compounds read low
[44] = S. cerevisiae deletion strains, locus YLR403W, strain SFP1, active compounds read low
[45] = S. cerevisiae deletion strains, locus YML070W, strain DAK1, active compounds read low
[46] = S. cerevisiae deletion strains, locus YMR001C, strain CDC5, active compounds read low
[47] = S. cerevisiae deletion strains, locus YMR205C, strain PFK2 (second series), active compounds read low
[48] = S. cerevisiae deletion strains, locus YMR277W, strain FCP1, active compounds read low
[49] = S. cerevisiae deletion strains, locus YNL006W, strain LST8, active compounds read low
[50] = S. cerevisiae deletion strains, locus YNL020C, strain ARK1, active compounds read low
[51] = S. cerevisiae deletion strains, locus YNL161W, strain CBK1, active compounds read low
[52] = S. cerevisiae deletion strains, locus YNL183C, strain NPR1, active compounds read low
[53] = S. cerevisiae deletion strains, locus YNL207W, strain RIO2, active compounds read low
[54] = S. cerevisiae deletion strains, locus YNL222W, strain SSU72, active compounds read low
[55] = S. cerevisiae deletion strains, locus YNL307C, strain MCK1 (second series), active compounds read low
[56] = S. cerevisiae deletion strains, locus YOL078W, strain AVO1, active compounds read low
[57] = S. cerevisiae deletion strains, locus YOL136C, strain PFK27, active compounds read low
[58] = S. cerevisiae deletion strains, locus YOR061W, strain CKA2, active compounds read low
[59] = S. cerevisiae deletion strains, locus YOR119C, strain RIO1, active compounds read low
[60] = S. cerevisiae deletion strains, locus YOR231W, strain MKK1, active compounds read low
[61] = S. cerevisiae deletion strains, locus YOR329C, strain SCD5, active compounds read low
[62] = S. cerevisiae deletion strains, locus YPL031C, strain PHO85, active compounds read low
[63] = S. cerevisiae deletion strains, locus YPL153C, strain RAD53, active compounds read low
[64] = S. cerevisiae deletion strains, locus YPL204W, strain HRR25, active compounds read low
[65] = S. cerevisiae deletion strains, locus YPL209C, strain IPL1, active compounds read low
[66] = S. cerevisiae deletion strains, locus YPL256C, strain CLN2, active compounds read low
[67] = S. cerevisiae deletion strains, locus YPR025C, strain CCL1, active compounds read low
[68] = S. cerevisiae deletion strains, locus YPR106W, strain ISR1, active compounds read low
[69] = S. cerevisiae deletion strains, locus YPR111W, strain DBF20, active compounds read low
[70] = S. cerevisiae deletion strains, strain NNK1, active compounds read low
[71] = S. cerevisiae deletion strains, strain TSCII, active compounds read low

Measured: normalized growth

Cc1c(-c2ccnn2C(=O)c2ccco2)cnn1-c1ccccc1
active: [26] 0.739 | [42] 0.799 | [66] 0.825
inactive: [1] 0.954 | [2] 0.957 | [3] 0.958 | [4] 0.954 | [5] 0.957 | [6] 0.964 | [7] 0.93 | [8] 0.978 | [9] 0.954 | [10] 0.953 | [11] 0.904 | [12] 0.982 | [13] 0.952 | [14] 0.953 | [15] 0.861 | [16] 0.925 | [17] 0.915 | [18] 0.936 | [19] 0.954 | [20] 0.959 | [21] 0.945 | [22] 0.94 | [23] 0.872 | [24] 0.966 | [25] 0.917 | [27] 0.909 | [28] 0.953 | [29] 0.909 | [30] 0.958 | [31] 0.842 | [32] 0.908 | [33] 0.916 | [34] 0.962 | [35] 0.828 | [36] 0.89 | [37] 0.972 | [38] 0.908 | [39] 0.894 | [40] 0.959 | [41] 0.965 | [43] 0.917 | [44] 0.873 | [45] 0.895 | [46] 0.953 | [47] 0.939 | [48] 0.938 | [49] 0.953 | [50] 0.931 | [51] 0.974 | [52] 0.953 | [53] 0.958 | [54] 0.943 | [55] 0.894 | [56] 0.958 | [57] 0.898 | [58] 0.909 | [59] 0.919 | [60] 0.885 | [61] 0.974 | [62] 0.858 | [63] 0.873 | [64] 0.851 | [65] 0.969 | [67] 0.957 | [68] 0.957 | [69] 0.917 | [70] 0.964 | [71] 0.94

Cc1c(C(=O)N(Cc2ccccc2)Cc2cccs2)cnn1-c1ccc(Cl)cc1
inactive: [1] 0.992 | [2] 0.989 | [3] 0.984 | [4] 0.981 | [5] 0.981 | [6] 0.998 | [7] 0.985 | [8] 0.99 | [9] 0.985 | [10] 0.976 | [11] 0.947 | [12] 1 | [13] 0.987 | [14] 0.996 | [15] 0.946 | [16] 0.94 | [17] 0.957 | [18] 0.986 | [19] 0.988 | [20] 0.99 | [21] 0.963 | [22] 0.981 | [23] 0.938 | [24] 1.03 | [25] 0.967 | [26] 0.934 | [27] 0.953 | [28] 1.03 | [29] 0.919 | [30] 0.997 | [31] 0.945 | [32] 0.967 | [33] 0.935 | [34] 0.982 | [35] 0.883 | [36] 1.02 | [37] 0.97 | [38] 0.968 | [39] 0.94 | [40] 0.982 | [41] 0.997 | [42] 0.925 | [43] 0.936 | [44] 0.915 | [45] 0.926 | [46] 0.987 | [47] 0.944 | [48] 0.989 | [49] 1.01 | [50] 0.945 | [51] 0.995 | [52] 0.995 | [53] 0.989 | [54] 0.99 | [55] 0.95 | [56] 0.989 | [57] 0.926 | [58] 0.95 | [59] 1 | [60] 0.888 | [61] 0.99 | [62] 0.962 | [63] 0.926 | [64] 0.931 | [65] 0.988 | [66] 0.922 | [67] 0.99 | [68] 0.974 | [69] 0.972 | [70] 0.986 | [71] 0.973

CC(=O)c1cnn(-c2ccccc2)c1C
inactive: S. cerevisiae deletion strains, locus YAL013W, strain DEP1, active compounds read low 0.979 | S. cerevisiae deletion strains, locus YBR229C, strain ROT2, active compounds read low 0.984 | S. cerevisiae deletion strains, locus YCL061C, strain MRC1, active compounds read low 0.992 | [8] 0.985 | S. cerevisiae deletion strains, locus YDL134C, strain PPH21, active compounds read low 1.01 | S. cerevisiae deletion strains, locus YDR150W, strain NUM1, active compounds read low 0.925 | S. cerevisiae deletion strains, locus YEL061C, strain CIN8, active compounds read low 1 | S. cerevisiae deletion strains, locus YGR078C, strain PAC10, active compounds read low 0.995 | [26] 0.945 | S. cerevisiae deletion strains, locus YHR087W, strain rtc3, active compounds read low 0.99 | S. cerevisiae deletion strains, locus YJR043C, strain POL32, active compounds read low 0.994 | S. cerevisiae deletion strains, locus YJR075W, strain HOC1, active compounds read low 1 | S. cerevisiae deletion strains, locus YLR039C, strain RIC1, active compounds read low 1 | S. cerevisiae deletion strains, locus YLR058C, strain SHM2 (second series), active compounds read low 0.998 | S. cerevisiae deletion strains, locus YLR085C, strain ARP6, active compounds read low 0.963 | S. cerevisiae deletion strains, locus YLR262C, strain YPT6, active compounds read low 1.01 | S. cerevisiae deletion strains, locus YML094W, strain GIM5, active compounds read low 0.948 | S. cerevisiae deletion strains, locus YMR219W, strain ESC1, active compounds read low 0.997 | S. cerevisiae deletion strains, locus YMR263W, strain SAP30, active compounds read low 0.922 | S. cerevisiae deletion strains, locus YMR307W, strain GAS1, active compounds read low 0.957 | S. cerevisiae deletion strains, locus YNL153C, strain GIM3, active compounds read low 0.981 | S. cerevisiae deletion strains, locus YNL298W, strain CLA4 (second series), active compounds read low 1 | S. cerevisiae deletion strains, locus YNL322C, strain KRE1, active compounds read low 0.997 | S. cerevisiae deletion strains, locus YNR030W, strain Alg12, active compounds read low 1 | S. cerevisiae deletion strains, locus YOL006C, strain TOP1, active compounds read low 0.983 | S. cerevisiae deletion strains, locus YPL055C, strain LGE1, active compounds read low 0.848 | S. cerevisiae deletion strains, locus YPL241C, strain CIN2, active compounds read low 0.984 | S. cerevisiae deletion strains, locus YPR135W, strain CTF4, active compounds read low 0.944 | S. cerevisiae strains, strain wild type, active compounds read low 0.997
